Results taken from PubChem BioAssay (Tox21).
A number with no mark means an inactive call. Results filed as inconclusive are left out. Where a call stands in place of a potency, no number is given. Calls of active or inactive are those of the source. Unless noted, calls follow the shape of the dose curve; as a rule, active = well fitted curve in the direction sought with a large enough effect in the repeat runs; inconclusive = weak or mixed curves; inactive = no such curve, though single readings can be large; an effect the other way counts as inactive or inconclusive.

Key:
[1] = qHTS RealTime-Glo MT Cell Viability Assay in HepG2 cells - 32 hour (AID 1224877); also: nearly all actives have a fitted effect of over 55% in size
Summary of the method: (§1)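 qHTS, HepG2, 600 cells/well, RealTime-Glo (NanoLuc + prosubstrate) added with cells; 5 h preincubation; DMSO compound addition; 37 C; luminescence at 0/8/16/24/32/40 h.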

[2] = A CellTox Green Cytotoxicity Assay to monitor cytotoxicity in HepG2 cells - 24 hour (AID 1224878); also: nearly all actives have a fitted effect of over 45% in size; also: potency is read from the fitted curve at half-maximal effect
Summary of the method: (§2)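 Continuous culture of HepG2 cells with a membrane-impermeant DNA dye; rising fluorescence marks dead cells. Compound exposure lasted up to 40 h at 37 C, with reads every 8 h from 0 h.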

[3] = A CellTox Green Cytotoxicity Assay to monitor cytotoxicity in HepG2 cells - 40 hour (AID 1224879); also: nearly all actives have a fitted effect of over 40% in size; also: potency is read from the fitted curve at half-maximal effect
Summary of the method: as §2

[4] = qHTS RealTime-Glo MT Cell Viability Assay in HEK293 cells - 0 hour (AID 1224880); also: top concentration of the series differs between compounds; nearly all actives have a fitted effect of over 45% in size
Summary of the method: (§3)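 qHTS format; HEK293 cells with NanoLuc/prosubstrate reagent, 37 C/5% CO2 for 5 h pre-dosing; compounds 23 nL in DMSO; luminescence at each time point reflects viable cells.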

[5] = A CellTox Green Cytotoxicity Assay to monitor cytotoxicity in HEK293 cells - 32 hour (AID 1224881); also: nearly all actives have a fitted effect of over 40% in size
Summary of the method: (§4)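 Each value comes from one timepoint of a single continuous run in which HEK293 cells with CellTox Green were exposed to compound for up to 40 h at 37 C, dye fluorescence rising with cell death.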

[6] = A CellTox Green Cytotoxicity Assay to monitor cytotoxicity in HepG2 cells - 0 hour (AID 1224882); also: nearly all actives have a fitted effect of over 35% in size
Summary of the method: as §2

[7] = A CellTox Green Cytotoxicity Assay to monitor cytotoxicity in HepG2 cells - 32 hour (AID 1224883); also: nearly all actives have a fitted effect of over 50% in size; also: potency is read from the fitted curve at half-maximal effect
Summary of the method: as §2

[8] = A CellTox Green Cytotoxicity Assay to monitor cytotoxicity in HEK293 cells - 8 hour (AID 1224884); also: nearly all actives have a fitted effect of over 35% in size
Summary of the method: as §4

[9] = qHTS RealTime-Glo MT Cell Viability Assay in HepG2 cells - 16 hour (AID 1224885); also: nearly all actives have a fitted effect of over 50% in size
Summary of the method: as §1

[10] = qHTS RealTime-Glo MT Cell Viability Assay in HEK293 cells - 24 hour (AID 1224886); also: top concentration of the series differs between compounds; nearly all actives have a fitted effect of over 50% in size
Summary of the method: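 Assay medium contained NanoLuc luciferase plus cell-permeant prosubstrate, added with HEK293 cells at 600 cells/well. After 5 h at 37 C/5% CO2 compounds were added; plates stayed at 37 C for 40 h with serial luminescence reads.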

[11] = qHTS RealTime-Glo MT Cell Viability Assay in HEK293 cells - 8 hour (AID 1224887); also: top concentration of the series differs between compounds; nearly all actives have a fitted effect of over 50% in size
Summary of the method: as §3

[12] = A CellTox Green Cytotoxicity Assay to monitor cytotoxicity in HEK293 cells - 16 hour (AID 1224888); also: nearly all actives have a fitted effect of over 35% in size
Summary of the method: as §4

[13] = qHTS RealTime-Glo MT Cell Viability Assay in HepG2 cells - 0 hour (AID 1224889); also: nearly all actives have a fitted effect of over 50% in size
Summary of the method: as §1

[14] = A CellTox Green Cytotoxicity Assay to monitor cytotoxicity in HepG2 cells - 8 hour (AID 1224890); also: nearly all actives have a fitted effect of over 45% in size
Summary of the method: as §2

[15] = qHTS assay to identify small molecule antagonists of the estrogen receptor alpha (ER-alpha) signaling pathway using the BG1 cell line in the presence of 0.1 nM 17-beta-estradiol - cell viability counter screen (AID 1259241); also: nearly all actives have a fitted effect of over 40% in size
Summary of the method: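 Following 5 days in phenol red-free medium with charcoal-stripped serum, VM7Luc4E2 cells received test compounds alongside 0.1 nM 17beta-estradiol (final) at 37C for 22 hr. Live cells were then quantified via protease-substrate fluorescence.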

[16] = qHTS assay to identify small molecule HDAC inhibitors (AID 1259364); also: top concentration of the series differs between compounds; nearly all actives have a fitted effect of over 45% in size
Summary of the method: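 Endogenous HDAC class I/II activity was measured in wild-type HCT-116 cells by HDAC-Glo luminescence after 2 h compound treatment.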

[17] = qHTS assay to identify small molecule antagonists of the androgen receptor (AR) signaling pathway using the MDA cell line in the presence of 0.5 nM R1881 - cell viability counter screen (AID 1259242); also: nearly all actives have a fitted effect of over 45% in size
Summary of the method: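 Fluorescence from CellTiter-Fluor, which reports protease activity of live cells, was read 30 min after reagent addition to MDA-kb2 cells that had been incubated 16 hr with compound and 0.5 nM R1881.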

[18] = qHTS assay to identify small molecule phospholipidosis (PLD) inducers (AID 1259344; active = well fitted curve in the direction sought with a large enough effect; an effect the other way counts as inactive or inconclusive)
Summary of the method: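 Fluorescent phospholipid staining (LipidTOX Red) measured by automated microscopy in fixed HepG2 cells after 24 h treatment; nuclei counterstained with Hoechst 33342; amiodarone as reference inducer.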

[19] = biological target: Estrogen receptor (Homo sapiens) (UniProt P03372); test: qHTS assay to identify small molecule antagonists of the estrogen receptor alpha (ER-alpha) signaling pathway using the BG1 cell line in the presence of 0.1 nM 17-beta-estradiol (AID 1259244); also: nearly all actives have a fitted effect of over 50% in size
Chain of Estrogen receptor (Homo sapiens) (P03372 whole entry, looked up): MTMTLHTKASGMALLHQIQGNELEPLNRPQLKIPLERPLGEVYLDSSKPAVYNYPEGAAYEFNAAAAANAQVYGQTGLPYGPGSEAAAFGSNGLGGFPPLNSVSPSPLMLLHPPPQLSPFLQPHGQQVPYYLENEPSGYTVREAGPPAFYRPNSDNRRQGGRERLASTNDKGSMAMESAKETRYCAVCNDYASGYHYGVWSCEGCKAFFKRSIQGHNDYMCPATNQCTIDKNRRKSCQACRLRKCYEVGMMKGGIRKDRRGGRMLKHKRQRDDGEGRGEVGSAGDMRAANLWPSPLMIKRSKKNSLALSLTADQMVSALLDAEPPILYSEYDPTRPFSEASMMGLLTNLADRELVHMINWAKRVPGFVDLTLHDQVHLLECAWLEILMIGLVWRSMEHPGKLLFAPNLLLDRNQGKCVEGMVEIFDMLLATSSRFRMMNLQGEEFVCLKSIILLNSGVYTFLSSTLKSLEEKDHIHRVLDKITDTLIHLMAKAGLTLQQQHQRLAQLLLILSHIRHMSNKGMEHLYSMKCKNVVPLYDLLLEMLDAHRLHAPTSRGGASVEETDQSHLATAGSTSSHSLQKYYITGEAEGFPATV
Summary of the method: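 Quantitative high-throughput screen in VM7Luc4E2 cells: compound plus 0.1 nM E2 (final), 22 h, 37C, 5% CO2; ONE-Glo added, 30 min room temperature, luminescence measured.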

[20] = biological target: Androgen receptor (Homo sapiens) (UniProt P10275); test: qHTS assay to identify small molecule antagonists of the androgen receptor (AR) signaling pathway using the MDA cell line in the presence of 0.5 nM R1881 (AID 1259243); also: nearly all actives have a fitted effect of over 50% in size; also: potency is read from the fitted curve at half-maximal effect
Chain of Androgen receptor (Homo sapiens) (P10275 whole entry, looked up): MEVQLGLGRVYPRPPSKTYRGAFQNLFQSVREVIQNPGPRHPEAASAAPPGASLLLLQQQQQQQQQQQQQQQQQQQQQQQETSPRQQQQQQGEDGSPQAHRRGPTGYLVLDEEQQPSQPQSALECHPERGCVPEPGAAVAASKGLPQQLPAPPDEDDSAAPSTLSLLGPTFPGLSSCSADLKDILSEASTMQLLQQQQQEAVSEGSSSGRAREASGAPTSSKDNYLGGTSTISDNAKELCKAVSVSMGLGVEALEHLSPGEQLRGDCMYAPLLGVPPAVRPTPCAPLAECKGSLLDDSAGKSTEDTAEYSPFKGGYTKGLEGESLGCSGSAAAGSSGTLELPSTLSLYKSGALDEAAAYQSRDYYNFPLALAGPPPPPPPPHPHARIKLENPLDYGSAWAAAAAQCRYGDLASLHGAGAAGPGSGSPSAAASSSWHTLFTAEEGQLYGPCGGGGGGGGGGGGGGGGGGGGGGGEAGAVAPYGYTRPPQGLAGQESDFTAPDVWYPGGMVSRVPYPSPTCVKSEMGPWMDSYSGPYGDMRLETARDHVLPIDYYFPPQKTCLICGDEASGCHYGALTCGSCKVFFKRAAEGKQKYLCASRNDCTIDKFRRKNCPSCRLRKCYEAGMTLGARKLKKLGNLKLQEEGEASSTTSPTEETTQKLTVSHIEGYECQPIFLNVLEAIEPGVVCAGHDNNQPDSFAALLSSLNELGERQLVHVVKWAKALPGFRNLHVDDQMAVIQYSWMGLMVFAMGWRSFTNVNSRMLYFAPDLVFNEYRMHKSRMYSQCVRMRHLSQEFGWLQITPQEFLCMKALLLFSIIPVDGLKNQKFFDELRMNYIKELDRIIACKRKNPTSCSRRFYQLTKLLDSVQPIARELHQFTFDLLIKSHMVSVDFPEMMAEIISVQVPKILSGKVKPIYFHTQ
Summary of the method: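 Inhibition of R1881 (0.5 nM final) induced reporter signal was measured in human MDA-kb2 cells; note the MMTV promoter also responds to GR. Exposure lasted 16 hr at 37C.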

Row | SMILES | outcome [1] | Potency [2] | Potency [3] | Potency [4] | Potency [5] | Potency [6] | Potency [7] | Potency [8] | outcome [9] | outcome [10] | outcome [11] | Potency [12] | Potency [13] | Potency [14] | outcome [15] | Potency [16] | outcome [17] | Potency [18] | outcome [19] | Potency [20]
1 | CC(C)OCCO | inactive | inactive | inactive | inactive | inactive | inactive | inactive | inactive | inactive | inactive | inactive | inactive | inactive | inactive | inactive | inactive |  |  |  | 
2 | CCOc1ccccc1OCCN[C@H](C)Cc1ccc(OC)c(S(N)(=O)=O)c1 | inactive | inactive | inactive | inactive | inactive | inactive | inactive | inactive | inactive | inactive | inactive | inactive | inactive | inactive | inactive | inactive | inactive | inactive |  | 
3 | CCN1CCN(C(=O)N[C@@H](C(=O)N[C@@H]2C(=O)N3C(C(=O)O)=C(CSc4nnnn4C)CS[C@H]23)c2ccc(O)cc2)C(=O)C1=O | inactive | inactive | inactive | inactive | inactive | inactive | inactive | inactive | inactive | inactive | inactive | inactive | inactive | inactive |  | inactive | inactive | inactive | inactive | 
4 | CCc1ccc(CC)cc1 | inactive | inactive | inactive | inactive | inactive | inactive | inactive | inactive | inactive | inactive | inactive | inactive | inactive | inactive | inactive |  |  |  | inactive | 
5 | CCC(=O)OCCOc1ccccc1 | inactive | inactive | inactive | inactive | inactive | inactive | inactive | inactive | inactive | inactive | inactive | inactive | inactive | inactive | inactive | inactive |  |  | inactive | 
6 | CN(C)c1cc(NC(=O)CNC(C)(C)C)c(O)c2c1C[C@H]1C[C@H]3[C@H](N(C)C)C(=O)C(C(N)=O)=C(O)[C@@]3(O)C(=O)C1=C2O | inactive | inactive | inactive | inactive | inactive | inactive | inactive | inactive | inactive | inactive | inactive | inactive | inactive | inactive | inactive | inactive |  | inactive | inactive | inactive
7 | CCCCC(CC)COC(=O)CC#N (stereo not given) | inactive | inactive | inactive | inactive | inactive | inactive | inactive | inactive | inactive | inactive |  | inactive | inactive | inactive | inactive | inactive | inactive |  | inactive | 
8 | CC(C)=CCC/C(C)=C\C#N | inactive | inactive | inactive | inactive | inactive | inactive | inactive | inactive | inactive | inactive | inactive | inactive | inactive | inactive |  | inactive | inactive |  | inactive | 
9 | BrCCOc1ccccc1 | inactive | inactive | inactive | inactive | inactive | inactive | inactive | inactive | inactive | inactive | inactive | inactive | inactive | inactive |  |  | inactive |  | inactive | 
10 | CCOC(=O)COc1ccc2c(C)c(CCN(CC)CC)c(=O)oc2c1Cl | inactive | inactive | inactive | inactive | inactive | inactive | inactive | inactive | inactive | inactive |  | inactive | inactive | inactive | inactive | inactive | inactive | inactive | inactive | 
11 | CCCC(=O)OC | inactive | inactive | inactive | inactive | inactive | inactive | inactive | inactive | inactive | inactive | inactive | inactive | inactive | inactive | inactive | inactive |  |  | inactive | 
12 | O=C(O)COc1ccc2ccccc2c1 | inactive | inactive | inactive | inactive | inactive | inactive | inactive | inactive | inactive | inactive | inactive | inactive | inactive | inactive | inactive |  |  |  | inactive | 
13 | CCCCNCC | inactive | inactive | inactive | inactive | inactive | inactive | inactive | inactive | inactive | inactive | inactive | inactive | inactive | inactive |  |  | inactive |  | inactive | 
14 | Cc1ccc(Br)cc1 | inactive | inactive | inactive | inactive | inactive | inactive | inactive | inactive | inactive | inactive | inactive | inactive | inactive | inactive |  | inactive |  |  | inactive | 
15 | C/C=C/C(=O)CCCC | inactive | inactive | inactive | inactive | inactive | inactive | inactive | inactive | inactive | inactive |  | inactive | inactive | inactive | inactive | inactive | inactive |  | inactive | 
16 | O=c1[nH]c(=O)c2cn[nH]c2[nH]1 | inactive | inactive | inactive | inactive | inactive | inactive | inactive | inactive | inactive | inactive | inactive | inactive | inactive | inactive |  | inactive | inactive |  |  | 
17 | CC/C=C\CCCCCCCCCCOC(C)=O | inactive | inactive | inactive | inactive | inactive | inactive | inactive | inactive | inactive | inactive | inactive | inactive |  | inactive | inactive | inactive |  |  | inactive | 
18 | CSC(=O)c1cccc2nnsc12 | inactive | inactive | inactive | inactive | inactive | inactive | inactive | inactive | inactive | inactive |  | inactive | inactive | inactive | inactive | inactive | inactive |  | inactive | 15.4 µM (active)
19 | O=C(CCBr)N1CCN(C(=O)CCBr)CC1 | inactive | inactive | inactive | inactive | inactive | inactive | inactive | inactive | inactive | inactive | inactive | inactive | inactive | inactive | inactive | inactive |  | inactive | inactive | 
20 | NS(=O)(=O)c1cc2c(cc1C(F)(F)F)NCNS2(=O)=O | inactive | inactive | inactive | inactive | inactive | inactive | inactive | inactive | inactive | inactive | inactive | inactive | inactive | inactive |  | inactive | inactive | inactive | inactive | 
21 | Cc1cc(O)c(Cl)cc1C | inactive | 49 µM (active) | 49 µM (active) | inactive | inactive | inactive | 49 µM (active) | inactive | inactive | inactive | inactive | inactive | inactive |  | inactive | inactive |  |  | inactive | 
22 | O=S(=O)(O)c1cc(I)c(O)c2ncccc12 | inactive | inactive | inactive | inactive | inactive | inactive | inactive | inactive | inactive | inactive | inactive | inactive | inactive | inactive |  | inactive | inactive | inactive |  | 
23 | CCCCc1ccc(Cl)cc1 | inactive | inactive | inactive | inactive | inactive | inactive | inactive | inactive | inactive | inactive | inactive | inactive | inactive | inactive |  | inactive | inactive |  | inactive | 
24 | C=CC(=O)OCC[N+](C)(C)C | inactive | inactive | inactive | inactive | inactive | inactive | inactive | inactive | inactive | inactive | inactive | inactive | inactive | inactive | inactive | inactive |  |  | inactive | 
25 | CC(CN1CC(=O)NC(=O)C1)N1CC(=O)NC(=O)C1 (stereo not given) | inactive | inactive | inactive | inactive | inactive | inactive | inactive | inactive | inactive | inactive | inactive | inactive | inactive | inactive |  |  | inactive |  | inactive | inactive
26 | CCC(C)c1nccnc1OC (stereo not given) | inactive | inactive | inactive | inactive | inactive | inactive | inactive | inactive | inactive | inactive | inactive | inactive | inactive | inactive | inactive | inactive |  |  | inactive | 
27 | CN1C(CCl)Nc2cc(Cl)c(S(N)(=O)=O)cc2S1(=O)=O (stereo not given) | inactive | inactive | inactive | inactive | inactive | inactive | inactive | inactive | inactive | inactive | inactive | inactive | inactive | inactive |  |  | inactive | inactive | inactive | 
28 | Cc1cc(N)no1 | inactive | inactive | inactive | inactive | inactive | inactive | inactive | inactive | inactive | inactive | inactive | inactive | inactive | inactive | inactive | inactive | inactive |  |  | 
